The text below walks through data of PubChem BioAssay AID540332 (The Scripps Research Institute Molecular Screening Center, 2011).

Unmarked numbers belong to inactive results. No rule for the calls is given here.

The subject of this experiment is Imidazoline I2. Description: selectivity profile across receptors and CYP450s – biochemical, Ricerca HitProfilingScreen, CYP450, set 2, selectivity assay for S1P4 agonist project, profiling panel (AID 540332). The conditions noted are these: Central; at 30 µM; active compounds read high.

For the compound `COCCN=C1S/C(=C\c2cc(C)n(-c3ccc(F)cc3F)c2C)C(=O)N1C`, the inhibition is 2%.

The term inhibition denotes the change of the read-out against control, counted positive when it falls.
